# Data: PubChem BioAssay
# Active and inactive are the calls of the source.
# Tests used:
# [1] = tested on: XIP peptide (Xip251-270) binding; assay: small-molecule binders of XIP peptide, primary screen, biochemical, small-molecule microarray, fluorescence 635/667 nm, 0.1 µg/mL protein (AID 1182); settings: fluorescent protein binding, 635 nm, higher = more signal, called active from +8 up or from −8 down
# [2] = tested on: XIP peptide (Xip251-270); assay: small-molecule binders of XIP peptide, primary screen, biochemical, small-molecule microarray, fluorescence 635/667 nm, 0.5 µg/mL protein (AID 1183); settings: small-molecule microarray binding, fluorescence 635 nm; higher = more signal
# [3] = Plasmodium falciparum growth inhibition, primary screen, strain 3D7, DAPI fluorescence, 100 nL (AID 1184);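 also: parasites grown inside human red blood cells in medium with human serum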; settings: P. falciparum 3D7 growth, 3 d, higher = more signal
# [4] = molecular target: Homeobox protein Hox-A13 (Mus musculus) (UniProt Q62424); assay: inhibitors of HoxA13-DNA binding, primary screen, biochemical, fluorescence polarization, labeled oligonucleotide (AID 1185); settings: 15 min, higher = more signal, called active from +8 up or from −8 down
# Sequence of Homeobox protein Hox-A13 (Mus musculus) (Q62424 whole entry, looked up): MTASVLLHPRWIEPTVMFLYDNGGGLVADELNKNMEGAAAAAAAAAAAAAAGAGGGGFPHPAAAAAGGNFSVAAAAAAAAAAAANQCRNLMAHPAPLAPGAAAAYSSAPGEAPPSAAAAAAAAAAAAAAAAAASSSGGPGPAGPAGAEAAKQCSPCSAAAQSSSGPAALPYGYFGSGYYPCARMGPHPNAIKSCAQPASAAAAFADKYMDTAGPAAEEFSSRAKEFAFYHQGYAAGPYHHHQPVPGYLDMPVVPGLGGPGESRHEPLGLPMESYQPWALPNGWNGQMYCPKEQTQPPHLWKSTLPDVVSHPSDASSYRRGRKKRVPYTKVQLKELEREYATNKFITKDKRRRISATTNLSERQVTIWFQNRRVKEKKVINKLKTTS
Compound,composite z-score [1],composite z-score [2],z-score [3],z-score [4]
CC(CCN1CCCc2nc(C)c(C)cc21)=NOC(C)CN1CCCCc2nc(C)c(C)cc21 (stereo unspecified),-0.053 (inactive),0.725,-0.153,-6.78 (inactive)
CSCC[C@@H]1NC(=O)CC=C[C@@H](C)COC(=O)[C@@H](C)COC1=O,-0.082 (inactive),-0.318,-0.866,0.572 (inactive)
O=C(NN=C1C[C@@H](O)[C@@H](O)[C@@H]2[C@@H]3C(=O)N(C4CCCCC4)C(=O)[C@@H]3CC[C@@H]12)OCc1ccccc1,0.152 (inactive),-0.0414,-0.321,-3.09 (inactive)
O=c1n(Cc2cc3c(cc2Cl)OCO3)c(=O)n2n1CC[C@@H]1C(=NOC[C@@H](O)COCc3ccco3)[C@H]3O[C@H]3[C@@H](O)[C@@H]12,-0.45 (inactive),0.108,-0.181,-0.786 (inactive)
